# Assay results: PubChem BioAssay (EPA / NIEHS)
# “And” between values parts separate entries of the source, which are not always exact repeats. Equal entries are not always repeated. Records with an inconclusive call do not appear. The source made the active and inactive calls. How the source made its calls: active means hit-call score of the fitted dose curve at least 0.9, where 1 is the maximum; inconclusive means response in the unintended direction; inactive means score below 0.9.
# Legend:
# [1] = system: chicken Androgen Receptor (AR), gene 422165; experiment: ATG_chAR_XSP1: Attagene TRANS-FACTORIAL Multi-Species (XSP1) HepG2 Assay for chicken Androgen Receptor (AR) (AID 2283768)
# How it was run: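 HepG2 cells transiently transfected with multiplexed GAL4-UAS reporter units expressing chimeric chicken AR-Gal4; 3 nM 6-alpha-fluorotestosterone for partial AR stimulation; 24 h after dosing, reporter mRNA by RT-PCR and capillary electrophoresis, gain-of-signal versus DMSO.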
# [2] = system: frog Androgen Receptor (AR), gene 399456; experiment: ATG_frAR_XSP1: Attagene TRANS-FACTORIAL Multi-Species (XSP1) HepG2 Assay for frog Androgen Receptor (AR) (AID 2283770)
# [3] = ACEA_AR_antagonist_AUC_viability: ACEA Biosciences xCELLigence Real-Time Cell Analysis on Androgen Receptor Antagonism for Viability (AID 2283776);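 further: 22Rv1 human prostate cancer cells growing on impedance electrode plates; area under impedance growth curve at 80 h after dosing as viability; hits lower the growth signal relative to DMSO meaning cytotoxicity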
# How it was run: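 Real-time electrical impedance tracks 22Rv1 proliferation after continuous compound exposure (top 100 uM final, 1:4 steps, 8 concentrations). The 80 h area-under-curve serves as the cytotoxicity readout relative to DMSO.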
# [4] = ACEA_AR_agonist_AUC_viability: ACEA Biosciences xCELLigence Real-Time Cell Analysis on Androgen Receptor Agonism for Viability (AID 2283775);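 on AC50: viability read 80 hours after compound addition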
# How it was run: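 Read-out is area under the impedance curve at 80 h post-dose in 22Rv1 cells, with DMSO as baseline and signal loss taken as reduced viability. Compounds ran in duplicate from 100 uM final.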
structure (smiles),measurement,setting,value
C[C@]12CCC(=O)C[C@@H]1CC[C@@H]1[C@@H]2CC[C@]2(C)[C@@H](O)CC[C@@H]12,AC50,[1],0.282 µM (active)
same,AC50,[2],0.177 µM (active)
ClC(Cl)=C(Cl)C(Cl)=C(Cl)Cl,outcome,[3],inactive
Cc1ccccc1C(=O)Nc1cccc(OC(C)C)c1,outcome,[4],inactive
same,outcome,[3],inactive
O=C/C=C/c1ccccc1,outcome,[4],inactive
same,outcome,[3],inactive
Clc1ccc(COC(Cn2ccnc2)c2ccc(Cl)cc2Cl)cc1 (stereo unspecified),AC50,[3],7.1 µM (active)
C=CC#N,outcome,[3],inactive
C[C@@H]1C[C@@H]([C@H](O)CC2CC(=O)NC(=O)C2)C(=O)[C@@H](C)C1,AC50,[4],2.1 µM (active)
same,AC50,[3],1.35 µM (active)
OCc1ccco1,outcome,[4],inactive
same,outcome,[3],inactive
CCOP(=S)(OCC)SCSP(=S)(OCC)OCC,outcome,[4],inactive
same,AC50,[3],67 µM (active)
O=C(O)C(F)(F)C(F)(F)C(F)(F)C(F)(F)C(F)(F)C(F)(F)C(F)(F)C(F)(F)C(F)(F)C(F)(F)F,AC50,[4],36 µM (active)
same,outcome,[3],inactive
CCCCCCCCSC(=O)Oc1cc(Cl)nnc1-c1ccccc1,outcome,[3],inactive
N#CN=C(N)N,outcome,[4],inactive
same,outcome,[3],inactive
Clc1ccc(C2(Cn3cncn3)CC(Br)CO2)c(Cl)c1 (stereo unspecified),outcome,[4],inactive
same,outcome,[3],inactive
CC(C)C1CCC(Cc2ccc(Cl)cc2)C1(O)Cn1cncn1 (stereo unspecified),outcome,[4],inactive
same,AC50,[3],4.94 µM (active)
CC(=O)c1cc(C(C)(C)C)cc2c1CCC2(C)C,outcome,[3],inactive
NNC(=S)NN,outcome,[4],inactive
same,outcome,[3],inactive
ClC1(Cl)C2(Cl)C3(Cl)C4(Cl)C(Cl)(Cl)C5(Cl)C3(Cl)C1(Cl)C5(Cl)C24Cl (stereo unspecified),outcome,[4],inactive
same,outcome,[3],inactive
CC(=O)[O][Hg][c]1ccccc1,AC50,[4],1.68 µM (active)
same,AC50,[3],1.63 µM (active)
COP(=S)(OC)Oc1ccc(Sc2ccc(OP(=S)(OC)OC)cc2)cc1,outcome,[4],inactive
same,outcome,[3],inactive
CNC,outcome,[3],inactive
COC(=O)c1sccc1S(=O)(=O)NC(=O)Nc1nc(C)nc(OC)n1,outcome,[3],inactive
C=C(C)C(=O)[O][Sn]([CH2]CCC)([CH2]CCC)[CH2]CCC,AC50,[4],1.43 µM (active)
same,AC50,[3],1.35 µM (active)
C1CCC(NC2CCCCC2)CC1,outcome,[3],inactive
COc1ccc(C=O)cc1,outcome,[4],inactive
same,outcome,[3],inactive
COc1cc(-c2ccc(N)c(OC)c2)ccc1N,AC50,[4],27.1 µM (active)
same,AC50,[3],18.4 µM (active) and 22.3 µM (active)
C=CCc1ccc(OC)cc1,outcome,[4],inactive
same,outcome,[3],inactive
O=C(O)C(F)(F)C(F)(F)C(F)(F)C(F)(F)C(F)(F)C(F)(F)F,outcome,[4],inactive
same,outcome,[3],inactive
O=c1[nH]c(=O)[nH]c(=O)[nH]1,outcome,[4],inactive
same,outcome,[3],inactive
CC(C)(OO)c1ccccc1,outcome,[4],inactive
same,outcome,[3],inactive
C=C(C)C#N,outcome,[4],inactive
same,outcome,[3],inactive
Clc1nc(Cl)nc(Cl)n1,outcome,[3],inactive
CCN1CCC2(CC1)COc1cc3c(cc12)N(C(=O)c1ccc(-c2ccc(-c4nnc(C)o4)cc2C)cc1)CC3,AC50,[4],9.92 µM (active)
same,AC50,[3],10.4 µM (active)
ClCC(Cl)CCl,outcome,[3],inactive
O=S(=O)(c1ccc(Cl)cc1)c1ccc(Cl)cc1,outcome,[4],inactive
same,outcome,[3],inactive
O=[N+]([O-])c1ccc(O)c([N+](=O)[O-])c1,AC50,[4],50 µM (active)
same,AC50,[3],50 µM (active)
Cl/C=C/Cl,outcome,[4],inactive
same,outcome,[3],inactive
O=C(NCO)NCO,outcome,[4],inactive
same,outcome,[3],inactive
O=C(O)C(Cl)(Cl)Cl,outcome,[3],inactive
CCC[CH2][Sn]([CH2]CCC)([CH2]CCC)[O]C(=O)c1ccccc1,AC50,[4],4.45 µM (active)
same,AC50,[3],1.06 µM (active)
Cn1sc(Cl)cc1=O,AC50,[4],77.2 µM (active)
same,AC50,[3],80.7 µM (active)
CC(C)(c1ccccc1)c1ccc(O)c(C(C)(C)c2ccccc2)c1,AC50,[4],10.1 µM (active)
same,AC50,[3],12.8 µM (active)
